Only some compounds are listed: those with a hit (about 1.1% of all), similar ones and a draw of the others.
Menin MLL FP TR: menin-MLL binding inhibition, Texas Red mutant peptide; O00255; Menin + Texas Red MLL mutant peptide, fluorescence polarization; Potency, µM (top dose mostly 61.6 µM), for inactives: at the highest dose FP activity change, negative = inhibition, most hits filed as inhibitors; 0.23% of 270,000 active; active = well fitted inhibition curve with a large enough effect in the polarisation, with a control signal flat, not every such curve was filed as active; inconclusive = small, poorly fitted or top-dose-only effect, or effect the other way, or a change in a side signal; inactive = no such curve, though single readings can be large or run the other way; the % refers to the polarisation; note: potency is the fitted concentration of half-maximal effect; % of control where 0% means no effect
Target sequence (O00255 whole entry, looked up): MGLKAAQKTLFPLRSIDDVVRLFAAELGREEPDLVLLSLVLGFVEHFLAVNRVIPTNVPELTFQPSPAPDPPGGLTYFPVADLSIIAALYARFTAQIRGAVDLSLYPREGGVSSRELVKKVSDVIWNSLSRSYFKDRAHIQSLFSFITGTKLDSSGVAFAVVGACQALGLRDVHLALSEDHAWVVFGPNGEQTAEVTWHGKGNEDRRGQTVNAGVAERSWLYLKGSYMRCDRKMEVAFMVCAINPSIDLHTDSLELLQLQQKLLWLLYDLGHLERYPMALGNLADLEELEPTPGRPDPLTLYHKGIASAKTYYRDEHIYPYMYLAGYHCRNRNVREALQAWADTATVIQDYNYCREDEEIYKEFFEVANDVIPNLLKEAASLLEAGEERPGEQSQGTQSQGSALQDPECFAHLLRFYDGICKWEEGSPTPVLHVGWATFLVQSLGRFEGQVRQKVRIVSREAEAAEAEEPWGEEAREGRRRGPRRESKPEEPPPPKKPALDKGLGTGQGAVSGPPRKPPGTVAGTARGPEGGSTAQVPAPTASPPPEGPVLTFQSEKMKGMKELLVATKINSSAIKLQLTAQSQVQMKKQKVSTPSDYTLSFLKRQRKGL
Menin MLL FP FL: displaces fluorescein MLL peptide from human menin. Fluorescence polarization, fluorescein-MLL peptide displacement from menin. FP activity change, % at 61.4 µM. 290,000 tested, under 10 active. AID 1766; active = well fitted curve in the direction sought with a large enough effect in the polarisation, not every such curve was filed as active; inconclusive = small, poorly fitted or top-dose-only effect, or effect the other way, or a change in a side signal; inactive = no such curve, though single readings can be large or run the other way; the % refers to the polarisation; note: % of control where 0% means no effect
CXXC DNA block: MLL CXXC-DNA interaction inhibition; 0.037% of 290,000 active; MLL-CXXC / FITC-HOXA9 DNA fluorescence polarization; Potency, µM (titrated, usually from 115 µM), for inactives: at the top dose activity change, negative = inhibition, actives largely listed as inhibitors; AID 2662; active = well fitted inhibition curve with a large enough effect in the polarisation, with a control signal flat, not every such curve was filed as active; inconclusive = small, poorly fitted or top-dose-only effect, or effect the other way, or a change in a side signal; inactive = no such curve, though single readings can be large or run the other way; the % refers to the polarisation; note: potency is the fitted concentration of half-maximal effect
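Steps: dispense CXXC domain solution (7 uM) → pin compounds or unlabeled HOX-A9 DNA control → 5 min ambient → add FLSN-HOX-A9 solution (50 nM) → spin → 30 min ambient → fluorescence polarization. Tris pH 7.5/NaCl/DTT/BSA buffer.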
KCNH2 3.1 block: KCNH2 3.1 (human) potassium channel inhibition. AID 720553. activity change, % (tested at about 1.8 µM). U2OS KCNH2 3.1, thallium flux FluxOr; stronger effect = lower value. 0.95% of 340,000 active;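 active = maximum activity change below -70%; inconclusive = maximum activity change from -70% to -50%; inactive = maximum activity change above -50%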;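 note: thallium influx rate constant from kinetic fluorescence after stimulation buffer; % is set by controls: 0 for no effect and ±100 for the full control effect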
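Channel expression came from 3.1 mutant virus (1.77 x 10^8 /mL) applied to suspended U2OS cells for 4 h. Flux was tracked with FluxOr dye plus Red40 quencher, and kinetic rate constants normalized to controls.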
hERG WT inh: inhibitors of human wildtype KCNH2 potassium channel. Q12809. U2OS, BacMam KCNH2, thallium flux FluxOr; stronger effect = lower value. activity change, % at 1.84 µM. 0.37% of 340,000 active. AID 720551;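 active = maximum activity change below -70%; inconclusive = maximum activity change between -70% and -50%; inactive = maximum activity change above -50%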; note: % is set by controls: 0 for no effect and ±100 for the full control effect
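U2OS cells transduced with wild-type KCNH2 virus are loaded with FluxOr dye for 45 min, and thallium flux is measured in kinetic reads before and after stimulation buffer. Rate constants are normalized to DMSO controls.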
Active calls of the source: *; ? = inconclusive; . = not tested or not shown; ! = not confirmed by another sample; [ ] = remark or other dose.

SMILES | Menin MLL FP TR | Menin MLL FP FL | CXXC DNA block | KCNH2 3.1 block | hERG WT inh
COc1ccc2ccccc2c1/C=N/Nc1cccc(C(=O)O)c1 | ? | 6 | 3% | 5 | -11
CCOc1ccccc1/C=N/NC(=O)C[n+]1ccccc1 | . | . | . | 15 | 2
Cc1cn(CCOc2ccc(Cl)cc2)c(=O)[nH]c1=O | 0% | 9 | -6% | 1 | 5
CCN1CCN(Cc2ccc(NC(=O)c3ccc(C)c(NC(=O)C(=O)c4c[nH]c5ccccc45)c3)cc2C(F)(F)F)CC1 | 31% | 6 | 85% | 0 | -132*!
N#Cc1c(N2CCN(C(=O)c3ccccc3)CC2)nc(-c2ccccc2)c2c1CCCC2 | ? | 3 | -7% | -9 | 0
COC(=O)C1=C[C@@H](C(=O)OC)C2C3=C(C(=O)[C@@]2(C)NC(=O)c2ccccc2)[C@H](C)[C@@H]2C(=O)NC(=O)[C@@H]2[C@@H]3C1 (stereo partly drawn) | 1% | -12 | . | . | .
c1ccc(CCN(Cc2ccccc2)C2CCN(C3CCCC3)CC2)cc1 | ? | -10 | -1% | -88* | 12
CCN(CC1CCCN(CCc2cccc(F)c2)C1)C(=O)c1ccoc1C (stereo not drawn) | . | . | . | -32 | 33
O=C(N/N=C\c1ccc(COc2ccc([N+](=O)[O-])cc2)o1)c1ccc(Cl)cc1 | 3% | 0 | 57% | -77* | ?
Cc1ccc(CCNC(=O)C2CC(=O)N(C3CCCCC3)C2)cc1 (stereo not drawn) | . | . | ? | -6 | 7
CN(CC(=O)Nc1ccccc1Cl)C(=O)CN1C(=O)C2CC=CCC2C1=O (stereo not drawn) | . | . | . | -7 | -4
Cc1ccc(C(=O)N/C(=C/c2ccc(F)cc2)C(=O)NCc2ccncc2)cc1 | 5% | 5 | -1% | -90* | ?
CNc1nc2c(N)ncnc2n1[C@@H]1O[C@@H]2COP(=O)(O)O[C@H]2[C@H]1O | ? | -2 | . | . | .
CCOC(=O)C1C(=O)N(O)CC1c1cccc(Oc2ccccc2)c1 (stereo not drawn) | -19% | -3 | 7% | -75* | -2
COC(=O)c1ccc(C(NC(=O)OCc2ccccc2)/C(F)=C/[C@@H](C)C(=O)NCc2cc(C)on2)cc1 (stereo partly drawn) | -5% | -2 | . | . | .
CC[C@H](C)[C@H](NC(=O)[C@H](Cc1ccc(O)cc1)NC(=O)[C@@H]1CCCN1C(=O)[C@H](CCCN=C(N)N)NC(=O)[C@H](CCCN=C(N)N)NC(=O)[C@@H]1CCCN1C(=O)[C@H](CCCCN)NC(=O)[C@H](CC(N)=O)NC(=O)[C@H](CCC(N)=O)NC(=O)[C@H](Cc1ccc(O)cc1)NC(=O)[C@H](CC(C)C)NC(=O)[C@@H]1CCC(=O)N1)C(=O)N[C@@H](CC(C)C)C(=O)O | 8% | 5 | . | . | .
COc1ccc(C2=Nc3ccc(Br)cc3C(c3ccccc3)N2CC(=O)NN)cc1 (stereo not drawn) | -8% | 1 | 3% | -72* | -8
Clc1ccc(-c2nnc(CSc3nnc(-c4cccs4)n3Cc3ccccc3)o2)cc1 | -12% | 1 | 2% | -86* | -125*
COc1ccc2c(c1)c(CC(=O)O)c(C)n2Cc1ccc(F)cc1 | 5% | 4 | 0% | . | .
CCOc1cccc2cc(C(=O)NCc3ccc(OC)cc3)c(=N)oc12 | 10% | ? | 2% | 14 | -6
COc1ccc(C2=Nn3c(nnc3-c3cc(OC)ccc3OC)SC2)c(OC)c1 | -19% | -3 | . | . | .
OC1(c2ccc(Cl)cc2)CCN(Cc2cn[nH]c2-c2ccc(F)cc2)CC1 | . | -2 | -5% | -88* | -6
CN1CCC(N(C)CC(=O)Nc2cccc(Oc3ccccc3)c2)CC1 | 0% | 3 | 0% | -95* | -2
CO/N=C/c1ccc(N2CCN(C(=O)c3ccc(F)cc3)CC2)c([N+](=O)[O-])c1 | -22% | 0 | 0% | -102* | 9
CN(C)CCCN(C(=O)CCc1ccccc1)c1nc2ccc(Br)cc2s1 | -14% | 0 | 15% | -87* | -36
SMILES | Menin MLL FP TR | Menin MLL FP FL | CXXC DNA block | KCNH2 3.1 block | hERG WT inh
CN=c1scc(-c2ccc(F)cc2)n1/N=C/c1ccc(O)c(O)c1 | ? | -3 | -1% | -1 | 1
COc1ccc(C(=O)NC(=S)NNC(=O)c2ccccc2O)cc1 | ? | -6 | -1% | -83* | -2
COc1ccc(OC)c(N(CCN2C(=O)c3ccccc3C2=O)C(=O)C2CCC(=O)C2C)c1 (stereo not drawn) | . | . | . | 3 | -15
CCOc1cc(/C=C(\CC(=O)O)c2nc3ccccc3s2)ccc1OCC(=O)Nc1cccc(C(F)(F)F)c1 | . | . | . | -26 | -258*
C=C[C@H]1CCC=C2C(=O)CCC[C@@H]21 | -17% | -2 | . | . | .
C/C(=N\NC(=O)c1ccc(Cl)c(Cl)c1)c1ccc(Br)s1 | 11µM* | 2 | 5% | -5 | 12

High-throughput results: PubChem, National Center for Advancing Translational Sciences (NCATS)
